The results in this text go back to PubChem BioAssay.

The structures appear in SMILES notation. Active and inactive are the calls of the source.

Assay [1] can be described thus: binders of probe aFSTL3 on microarray, primary screen, stem cell growth factor project, biochemical, small-molecule microarray, fluorescence 635/667 (AID 1064).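 Note: measures binding of the biotinylated anti-FSTL3 antibody to printed compounds.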 The settings on record: higher = more signal.
Assay [2] can be described thus: binders from COS7 lysate, DM2A8 probe, primary screen, torsin A project, cell lysate, small-molecule microarray, fluorescence 635/667 (AID 1065). The settings on record: higher = more signal, COS7 lysate expressing mutant human TOR1A.
Assay [3] can be described thus: binders of probe aFGF2 on microarray, primary screen, stem cell growth factor project, biochemical, small-molecule microarray, fluorescence 635/667 (AID 1067).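 Note: measures binding of biotinylated aFGF2 protein to printed compounds on slides; z-score merges feature fluorescence and signal-to-noise across triplicate slides.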 The settings on record: higher = more signal.
Assay [4] can be described thus: binders of probe aFGF10 on microarray, primary screen, stem cell growth factor project, biochemical, small-molecule microarray, fluorescence 635/667 (AID 1071).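 Note: score merges 667 nm spot intensity and signal to noise from triplicate slides.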 The settings on record: higher = more signal.
In assay [5] the target is Neurogenic locus notch homolog protein 2 (Homo sapiens) (UniProt Q04721). Briefly: Notch2 binders on small-molecule microarrays, primary screen, biochemical, small-molecule microarray, 635 nm fluorescence, stem cell growth factors (AID 1073). The settings on record: Notch2 binding, higher = more signal.
Neurogenic locus notch homolog protein 2 (Homo sapiens), sequence (Q04721 whole entry, looked up, canonical isoform): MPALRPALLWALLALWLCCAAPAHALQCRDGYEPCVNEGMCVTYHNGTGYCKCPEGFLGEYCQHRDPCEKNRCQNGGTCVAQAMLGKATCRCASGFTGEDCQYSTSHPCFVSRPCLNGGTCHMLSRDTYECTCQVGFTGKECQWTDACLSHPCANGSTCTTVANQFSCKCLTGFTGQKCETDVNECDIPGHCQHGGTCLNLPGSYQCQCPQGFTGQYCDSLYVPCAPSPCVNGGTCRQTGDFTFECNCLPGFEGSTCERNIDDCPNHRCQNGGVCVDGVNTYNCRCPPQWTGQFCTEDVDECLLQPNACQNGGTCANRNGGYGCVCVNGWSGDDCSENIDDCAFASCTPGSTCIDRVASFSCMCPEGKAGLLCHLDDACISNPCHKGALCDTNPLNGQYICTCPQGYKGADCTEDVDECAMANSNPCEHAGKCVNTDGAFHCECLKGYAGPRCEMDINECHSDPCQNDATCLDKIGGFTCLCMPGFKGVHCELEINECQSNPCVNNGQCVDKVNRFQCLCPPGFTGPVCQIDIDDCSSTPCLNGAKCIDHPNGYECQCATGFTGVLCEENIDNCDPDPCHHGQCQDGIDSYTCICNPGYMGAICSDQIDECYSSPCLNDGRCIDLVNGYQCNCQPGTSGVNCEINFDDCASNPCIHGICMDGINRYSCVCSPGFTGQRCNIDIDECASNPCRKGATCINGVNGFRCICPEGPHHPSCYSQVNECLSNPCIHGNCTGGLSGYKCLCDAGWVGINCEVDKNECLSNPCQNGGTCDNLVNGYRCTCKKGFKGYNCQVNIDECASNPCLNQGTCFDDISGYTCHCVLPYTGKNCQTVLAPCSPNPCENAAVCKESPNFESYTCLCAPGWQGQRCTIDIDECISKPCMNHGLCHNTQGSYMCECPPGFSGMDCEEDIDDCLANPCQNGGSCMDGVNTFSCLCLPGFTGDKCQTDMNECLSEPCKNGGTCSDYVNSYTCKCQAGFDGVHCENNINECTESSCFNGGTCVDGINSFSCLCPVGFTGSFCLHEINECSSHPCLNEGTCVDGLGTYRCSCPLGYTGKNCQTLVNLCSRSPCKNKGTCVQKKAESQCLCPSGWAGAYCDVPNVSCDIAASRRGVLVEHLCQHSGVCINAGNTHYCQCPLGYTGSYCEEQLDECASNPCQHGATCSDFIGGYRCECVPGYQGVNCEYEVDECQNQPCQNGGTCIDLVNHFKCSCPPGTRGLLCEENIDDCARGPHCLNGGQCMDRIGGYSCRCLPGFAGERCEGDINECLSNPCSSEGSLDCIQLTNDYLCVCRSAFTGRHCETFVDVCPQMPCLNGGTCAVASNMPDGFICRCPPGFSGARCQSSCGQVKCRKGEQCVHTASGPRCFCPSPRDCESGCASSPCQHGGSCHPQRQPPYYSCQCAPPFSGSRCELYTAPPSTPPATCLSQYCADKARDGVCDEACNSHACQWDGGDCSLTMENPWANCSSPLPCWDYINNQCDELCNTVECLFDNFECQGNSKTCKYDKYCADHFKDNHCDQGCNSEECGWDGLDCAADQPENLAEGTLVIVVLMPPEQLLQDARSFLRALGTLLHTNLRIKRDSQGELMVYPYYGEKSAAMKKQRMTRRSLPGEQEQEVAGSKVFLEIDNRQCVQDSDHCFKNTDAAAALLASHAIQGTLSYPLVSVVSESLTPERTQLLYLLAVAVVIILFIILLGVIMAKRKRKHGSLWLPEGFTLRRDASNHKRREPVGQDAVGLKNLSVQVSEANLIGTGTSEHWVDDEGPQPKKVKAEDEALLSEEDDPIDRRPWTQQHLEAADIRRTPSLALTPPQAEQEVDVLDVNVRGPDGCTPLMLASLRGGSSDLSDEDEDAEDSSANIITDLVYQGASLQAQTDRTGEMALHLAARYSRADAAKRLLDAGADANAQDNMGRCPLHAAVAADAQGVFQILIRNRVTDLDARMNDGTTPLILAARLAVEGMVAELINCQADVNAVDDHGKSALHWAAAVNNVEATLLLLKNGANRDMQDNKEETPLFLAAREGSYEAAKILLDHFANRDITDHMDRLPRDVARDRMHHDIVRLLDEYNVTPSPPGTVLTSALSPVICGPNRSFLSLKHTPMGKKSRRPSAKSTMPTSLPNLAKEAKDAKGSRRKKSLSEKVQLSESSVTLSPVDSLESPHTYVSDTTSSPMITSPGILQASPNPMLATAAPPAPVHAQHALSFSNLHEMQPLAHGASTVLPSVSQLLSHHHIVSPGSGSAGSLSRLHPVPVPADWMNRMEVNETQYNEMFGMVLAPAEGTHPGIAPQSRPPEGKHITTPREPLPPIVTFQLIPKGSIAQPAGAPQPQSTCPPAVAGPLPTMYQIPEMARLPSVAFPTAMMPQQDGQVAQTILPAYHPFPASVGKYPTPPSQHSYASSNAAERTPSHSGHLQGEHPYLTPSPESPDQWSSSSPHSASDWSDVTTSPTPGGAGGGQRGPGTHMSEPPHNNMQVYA
Assay [6] concerns the target Pro-neuregulin-1, membrane-bound isoform (Homo sapiens) (UniProt Q02297). Briefly: NRG1 binders on small-molecule microarrays, primary screen, psychiatric disease protein project, biochemical, small-molecule microarray, fluorescence 635/667 (AID 1075).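 Note: score combines 667 nm spot fluorescence with signal to noise.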 The settings on record: NRG1 binding, 635 nm fluorescence, higher = more signal.
Assay [7] relates to Neuregulin-1 EGF-like domain. Put plainly: binders of neuregulin-1 EGF-like domain, primary screen, biochemical, small-molecule microarray, 635 nm fluorescence (AID 1081).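 Note: binding of the protein to compounds printed on small-molecule microarray slides.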 The note with it: small-molecule microarray binding, higher = more signal.
A short description of assay [8]: FRG1 promoter luciferase signal modulators, primary screen, FRG1 inhibition for FSHD, cell-based, C2C12 myotubes, firefly/Renilla luciferase, luminescence (AID 1084). The note with it: higher = more signal, called active from +8 up or from −8 down.
Assay [9] can be described thus: binders of probe aFST on microarray, primary screen, stem cell growth factor project, biochemical, small-molecule microarray, fluorescence 635/667 (AID 1086).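 Note: score merges 667 nm fluorescence with signal-to-noise of each printed compound spot.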 The settings on record: higher = more signal.
The nature of assay [10]: binders of probe aHhip on microarray, primary screen, stem cell growth factor project, biochemical, small-molecule microarray, fluorescence 635/667 (AID 1087).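 Note: score merges spot fluorescence at 667nm with spot signal to noise ratio.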 The settings on record: higher = more signal.

Pro-neuregulin-1, membrane-bound isoform (Homo sapiens), sequence (Q02297 whole entry, looked up, the tested form may be a part, canonical isoform): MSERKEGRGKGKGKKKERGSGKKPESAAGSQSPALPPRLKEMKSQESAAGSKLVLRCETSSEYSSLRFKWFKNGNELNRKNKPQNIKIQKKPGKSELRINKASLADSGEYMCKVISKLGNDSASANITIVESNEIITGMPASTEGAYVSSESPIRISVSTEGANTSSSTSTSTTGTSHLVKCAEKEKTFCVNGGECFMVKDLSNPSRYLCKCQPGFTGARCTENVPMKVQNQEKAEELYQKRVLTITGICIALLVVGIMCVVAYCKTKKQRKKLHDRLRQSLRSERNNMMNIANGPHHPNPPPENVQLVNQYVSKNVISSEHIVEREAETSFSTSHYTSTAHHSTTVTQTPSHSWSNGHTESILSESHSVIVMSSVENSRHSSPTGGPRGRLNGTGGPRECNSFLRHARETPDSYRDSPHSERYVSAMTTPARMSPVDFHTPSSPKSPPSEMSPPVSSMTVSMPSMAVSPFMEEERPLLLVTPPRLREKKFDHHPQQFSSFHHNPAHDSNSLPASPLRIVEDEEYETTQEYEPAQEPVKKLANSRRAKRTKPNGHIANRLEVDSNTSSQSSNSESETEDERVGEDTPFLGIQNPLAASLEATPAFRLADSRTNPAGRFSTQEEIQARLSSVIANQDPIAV

`CCc1cccc(NC(=O)O[C@H]2[C@H](OC(=O)Nc3ccc4c(c3)OCO4)[C@@H](OC(=O)Nc3ccc4c(c3)OCO4)[C@@H](OC)O[C@@H]2CO)c1`: the composite z-score in assay [1] is -0.263; in assay [2], 1.45; in assay [3], 0.225; in [4], 1; in [5], 1.49; in [6], -0.396. In addition, the figures for the composite z-score in assay [7], in assay [9] and in [10] were 1.25, 0.507 and -0.15, respectively. The z-score in assay [8] is 8.02 (active).
For `CCOC(=O)[C@H](Cc1ccccc1)NC(=O)CCC1CC(OC(=O)NCCc2ccc(F)cc2)CC2(CCCC(COC(=O)NCC(c3ccccc3)c3ccccc3)O2)O1` (stereo not given in full), the composite z-score in [1] was -0.183; in assay [2], 0.0877; in [3], -0.0785; in assay [4], 0.627; in assay [5], 0.823; in assay [6], 0.852. Also, the composite z-score in assay [7] was determined as 0.919; in assay [9] it was 0.486; in [10], 0.0053. Besides, the z-score in assay [8] was 2.14 (inactive).
As to `O=C1[C@H]2[C@H]3[C@H](O)[C@H](O)CC(=NOC[C@@H](O)COCc4ccco4)[C@H]3CC[C@H]2C(=O)N1Cc1ccc2c(c1)OCO2`, the composite z-score is -0.707 in assay [1]; 1.73 in assay [2]; -0.204 in assay [3]; -0.143 in assay [4]; -0.282 in [5]; -0.621 in assay [6]. The composite z-score in assay [7] was 0.561; in assay [9], -0.3; in assay [10] it was -0.44. Further, the z-score in assay [8] is 0.316 (inactive).
Regarding `CO[C@@H]1COC(=O)CC=C[C@@H](C)[C@@H]2C=C[C@H](O)[C@@H](COC(=O)[C@H](C)NC(=O)CC=C[C@H]1C)O2`, the composite z-score in [1] is -0.556; in assay [2], 0.977; in assay [3], -0.15; in assay [4] it was 0.321; in assay [5], 0.268; in [6], -0.497. In addition, the composite z-score was found to be 0.849 in [7], 0.277 in [9] and 0.351 in [10]. In addition, in [8], the z-score was 0.361 (inactive).
On to `C/C=C\[C@@H](NCc1ccccc1Br)[C@@H](O)Cc1ccccc1`, for which the composite z-score in [1] was 1.08; in assay [2] it was -0.441; in assay [3], -0.151; in assay [4] it was -0.75; in assay [5] it was -1.46; in [6], -0.0182. Besides, the composite z-score in assay [7] is -0.537; in assay [9], -0.336; in assay [10], -0.236. Moreover, the z-score in [8] is -0.445 (inactive).
With `CO[C@H]1COC(=O)[C@H](C)COC(=O)CC=C[C@@H](C)[C@H](OC)COC(=O)CC=C[C@@H]1C`, the composite z-score in assay [1] was -0.654; in assay [2], 0.682; in assay [3], -0.226; in assay [4], -0.0247; in assay [5], -0.217; in [6], -0.481. Further, the composite z-score in assay [7] was -0.311; in [9], -0.08; in assay [10], 0.0854. The z-score in assay [8] is 0.847 (inactive).
Take `C=CC[C@@H]1C=C[C@H](ON=C(C)CCN2CCc3nc(CC)c(CC)cc3C2)[C@@H](CO)O1`: the composite z-score was 0.332 in assay [1]; 1.43 in assay [2]; -0.0593 in assay [3]; -0.21 in [4]; 0.0383 in assay [5]; -0.21 in assay [6]. The composite z-score in [7] was 0.987; in [9] it was 0.553; in [10], -0.123. Further, the z-score in assay [8] is 2.55 (inactive).
Regarding `CCOC(=O)[C@H](CC(C)C)NC(=O)CCC1CC(OC(=O)NCCc2ccc(F)cc2)CC2(CCCC(COC(=O)NCc3ccccc3)O2)O1` (stereo not given in full), the composite z-score was -0.969 in assay [1]; 0.561 in assay [2]; 0.0131 in [3]; 1.02 in [4]; 0.769 in [5]; 1.13 in assay [6]. Besides, the composite z-score is 1.28 in [7], 0.223 in assay [9] and 0.0695 in assay [10]. For the same molecule, the z-score in assay [8] is 2.94 (inactive).
With `CO[C@@H]1COC(=O)CC=C[C@@H](C)[C@H](OC)COC(=O)[C@H](COCc2ccccc2)NC(=O)CC=C[C@H]1C`, the composite z-score in assay [1] was 0.0122; in [2], 0.843; in assay [3], -0.0775; in assay [4], -0.0228; in assay [5] it was -0.0992; in [6] it was -0.673. The composite z-score in [7] was -0.831; in assay [9] it was -0.455; in [10] it was -0.0618. In addition, the z-score in assay [8] is -0.886 (inactive).
Take `COc1ccccc1CN1C(=O)c2ccccc2[C@@]2(Cc3ccccc3N(C(C)C)C2=O)[C@@H]1c1ccc(CO)cc1`: the composite z-score was -0.111 in assay [1]; -0.336 in assay [2]; -0.186 in assay [3]; -0.689 in assay [4]; -0.294 in assay [5]; -0.0492 in [6]. The figures for the composite z-score in assay [7], in [9] and in assay [10] were -0.723, 0.351 and -0.374, respectively. In assay [8], the z-score is -2.45 (inactive).
`CC(C)(C)OC(=O)CC[C@]1(C(N)=O)COC(c2ccc(OCCCO)cc2)=N1`: the composite z-score is 0.645 in [1]; 2.69 in [2]; 0.325 in assay [3]; 0.6 in [4]; 1.39 in [5]; 1.14 in assay [6]. Besides, the composite z-score in assay [7] was 1.03; in [9], 1.19; in [10], 0.462. Besides, the z-score in assay [8] is 0.266 (inactive).
Take `CO[C@H]1O[C@H](CO)[C@@H](OC(=O)Nc2ccc3c(c2)OCO3)[C@H](OC(=O)Nc2ccccc2-c2ccccc2)[C@@H]1OC(=O)Nc1ccccc1-c1ccccc1`: the composite z-score was 0.0442 in assay [1]; -0.029 in [2]; -0.0238 in [3]; 1.13 in assay [4]; 1.57 in assay [5]; 0.985 in assay [6]. For the same molecule, the composite z-score in [7] worked out at 1.17; in [9], 0.626; in [10], 0.151. The z-score in [8] was 1.36 (inactive).
In the case of `COC(=O)CC=C[C@H](C)[C@@H](OCc1ccccc1Br)C(C)C`, the composite z-score in [1] was -0.188; in assay [2] it was 0.398; in assay [3] it was -0.191; in assay [4], 0.189; in assay [5] it was 0.0089; in assay [6], -0.252. Further, the composite z-score was -0.334 in assay [7], -0.0799 in [9] and -0.306 in assay [10]. Also, in [8], the z-score was -0.749 (inactive).
For the molecule `COC(=O)[C@H](C)NC(=O)CCC1CC(OC(=O)NCc2ccc3c(c2)OCO3)CC2(CCCC(COC(=O)NCCOc3ccccc3)O2)O1` (stereo not given in full), the composite z-score in assay [1] was -0.426; in [2], 0.898; in [3], -0.122; in [4], 0.325; in [5], 1.06; in assay [6], 0.689. Further, the figures for the composite z-score in [7], in [9] and in [10] were 1.04, 0.91 and -0.479, respectively. The z-score in [8] was -0.503 (inactive).
With `O=C1[C@H]2[C@H]3[C@H](O)[C@H](O)CC(=NOC[C@@H](O)COCc4ccco4)[C@@H]3CC[C@H]2C(=O)N1c1ccc(F)cc1F`, the composite z-score in assay [1] is -0.469; in assay [2], 1.4; in assay [3], -0.128; in assay [4], 0.138; in assay [5], 0.21; in [6], -0.592. Moreover, the composite z-score was -0.574 in [7], -0.128 in assay [9] and 0.177 in assay [10]. Moreover, the z-score in [8] was -0.24 (inactive).
